# Article PMC7862700, “An all-to-all approach to the identification of sequence-specific readers for epigenetic DNA modifications on cytosine”
# Key:
# Test in all cases: DAPPL (digital affinity profiling via proximity ligation, sequencing); 10 mM Tris-HCl pH 7.5, 50 mM NaCl, 1 mM DTT, 4% glycerol, room temperature, 30 min; GST-TFs on glutathione beads, 16-mer random dsDNA library, 0.1% formaldehyde crosslink after washing; high values mean tight binding
# FLI1 = target: T1, FLI1 (Homo sapiens, UniProt Q01543 1-452); details: protein: recombinant; tags: N-terminal GST; dsDNA, one strand shown
# T1 sequence: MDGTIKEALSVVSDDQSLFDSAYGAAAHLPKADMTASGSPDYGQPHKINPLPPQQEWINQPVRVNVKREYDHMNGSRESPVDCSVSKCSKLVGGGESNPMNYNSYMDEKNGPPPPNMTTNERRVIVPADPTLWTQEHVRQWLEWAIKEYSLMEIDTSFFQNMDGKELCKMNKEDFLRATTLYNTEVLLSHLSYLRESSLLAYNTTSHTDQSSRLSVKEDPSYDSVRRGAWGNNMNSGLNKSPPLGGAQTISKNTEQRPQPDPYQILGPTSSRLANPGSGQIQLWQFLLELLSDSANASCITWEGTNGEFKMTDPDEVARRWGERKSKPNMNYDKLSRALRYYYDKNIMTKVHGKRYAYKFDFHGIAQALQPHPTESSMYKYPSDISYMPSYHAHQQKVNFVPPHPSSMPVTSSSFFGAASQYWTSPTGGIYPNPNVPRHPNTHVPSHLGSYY
# Outline: (§1)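 Beads coated with glutathione captured GST-fused human transcription factors that had been expressed in yeast, and the factors were then given DNA barcodes and pooled with a tag-only sample. The pools were incubated with 200 nmole of a random double-stranded 16-mer DNA library in Tris/NaCl/DTT/glycerol buffer for 30 min at room temperature, washed, crosslinked with 0.1% formaldehyde and proximity-ligated with BsaI/T4 ligase at 37 °C for 1 h. PCR amplification and Illumina NextSeq500 sequencing came last. Binding signal is each hexamer's read frequency for a factor divided by its frequency for the tag-only sample.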
# GABPA = target: T2, GABPA (Homo sapiens, UniProt Q06546 1-454); details: protein: recombinant; tags: N-terminal GST; dsDNA, one strand shown
# T2 sequence: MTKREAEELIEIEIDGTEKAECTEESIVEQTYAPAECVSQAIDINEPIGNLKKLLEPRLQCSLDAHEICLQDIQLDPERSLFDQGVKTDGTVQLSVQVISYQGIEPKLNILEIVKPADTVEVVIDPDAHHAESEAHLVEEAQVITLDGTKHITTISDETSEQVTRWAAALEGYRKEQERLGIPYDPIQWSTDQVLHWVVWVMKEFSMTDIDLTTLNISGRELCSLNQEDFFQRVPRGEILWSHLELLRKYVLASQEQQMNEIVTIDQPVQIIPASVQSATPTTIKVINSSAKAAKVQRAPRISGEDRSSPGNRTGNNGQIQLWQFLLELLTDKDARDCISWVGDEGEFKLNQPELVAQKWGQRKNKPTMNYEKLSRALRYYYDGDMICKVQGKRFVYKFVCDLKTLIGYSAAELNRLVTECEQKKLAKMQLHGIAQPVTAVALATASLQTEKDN
# Outline: as §1
# ERG = target: T3, ERG (Homo sapiens, UniProt P11308 1-479); details: protein: recombinant; tags: N-terminal GST; dsDNA, one strand shown
# T3 sequence: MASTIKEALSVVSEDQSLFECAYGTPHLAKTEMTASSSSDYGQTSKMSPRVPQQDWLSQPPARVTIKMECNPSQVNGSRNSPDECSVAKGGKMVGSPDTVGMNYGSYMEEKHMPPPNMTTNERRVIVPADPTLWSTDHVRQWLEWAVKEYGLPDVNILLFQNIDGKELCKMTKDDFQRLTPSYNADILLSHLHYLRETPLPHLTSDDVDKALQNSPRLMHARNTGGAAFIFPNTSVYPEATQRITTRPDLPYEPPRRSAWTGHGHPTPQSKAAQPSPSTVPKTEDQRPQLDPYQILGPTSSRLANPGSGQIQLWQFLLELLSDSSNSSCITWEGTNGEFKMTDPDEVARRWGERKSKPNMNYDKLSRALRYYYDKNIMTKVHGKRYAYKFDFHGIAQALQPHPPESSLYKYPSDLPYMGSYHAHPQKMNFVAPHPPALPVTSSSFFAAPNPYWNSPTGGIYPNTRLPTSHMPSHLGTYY
# Outline: as §1
# ELF1 = ELF1 (Homo sapiens, UniProt P32519 1-619); details: protein: recombinant; tags: N-terminal GST; dsDNA, one strand shown
# Outline: as §1
# SPIB = SPIB (Homo sapiens, UniProt Q01892 1-262); details: protein: recombinant; tags: N-terminal GST; dsDNA, one strand shown
# Outline: as §1
# ELK3 = target: T4, ELK3 (Homo sapiens, UniProt P41970 1-407); details: protein: recombinant; tags: N-terminal GST; dsDNA, one strand shown
# T4 sequence: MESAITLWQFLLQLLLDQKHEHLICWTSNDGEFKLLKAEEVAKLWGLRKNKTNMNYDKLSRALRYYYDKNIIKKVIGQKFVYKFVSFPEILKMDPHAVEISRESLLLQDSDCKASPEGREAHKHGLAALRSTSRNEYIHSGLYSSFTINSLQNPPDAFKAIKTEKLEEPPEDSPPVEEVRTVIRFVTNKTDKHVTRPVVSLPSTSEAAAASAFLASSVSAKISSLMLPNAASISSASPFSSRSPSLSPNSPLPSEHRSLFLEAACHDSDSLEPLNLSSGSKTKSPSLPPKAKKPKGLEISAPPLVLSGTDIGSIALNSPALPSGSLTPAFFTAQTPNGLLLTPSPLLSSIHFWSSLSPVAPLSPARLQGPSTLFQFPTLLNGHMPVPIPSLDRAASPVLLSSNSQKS
# Outline: as §1
# FEV = target: T5, FEV (Homo sapiens, UniProt Q99581 1-238); details: protein: recombinant; tags: N-terminal GST; dsDNA, one strand shown
# T5 sequence: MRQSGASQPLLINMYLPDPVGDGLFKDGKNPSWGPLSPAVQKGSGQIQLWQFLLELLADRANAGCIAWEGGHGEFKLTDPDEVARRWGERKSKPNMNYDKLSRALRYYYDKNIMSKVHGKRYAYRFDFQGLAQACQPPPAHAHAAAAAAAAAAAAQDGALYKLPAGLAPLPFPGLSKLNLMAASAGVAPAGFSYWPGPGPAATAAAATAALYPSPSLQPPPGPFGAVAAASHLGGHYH
# Outline: as §1
# ETV5 = ETV5 (Homo sapiens, UniProt P41161 1-510); details: protein: recombinant; tags: N-terminal GST; dsDNA, one strand shown
# Outline: as §1
# HSF1 = HSF1 (Homo sapiens, UniProt Q00613 1-529); details: protein: recombinant; tags: N-terminal GST; chain copies: 3; dsDNA, one strand shown
# Outline: as §1
# SPIC = target: T6, SPIC (Homo sapiens, UniProt Q8N5J4 1-248); details: protein: recombinant; tags: N-terminal GST; dsDNA, one strand shown
# T6 sequence: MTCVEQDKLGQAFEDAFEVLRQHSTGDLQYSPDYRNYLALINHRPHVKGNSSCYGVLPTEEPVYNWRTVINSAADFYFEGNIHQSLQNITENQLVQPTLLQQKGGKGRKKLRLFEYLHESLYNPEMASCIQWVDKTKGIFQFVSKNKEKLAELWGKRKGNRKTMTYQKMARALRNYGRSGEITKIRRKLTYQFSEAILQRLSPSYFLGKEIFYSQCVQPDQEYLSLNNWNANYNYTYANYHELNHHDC
# Outline: as §1
# ELF4 = ELF4 (Homo sapiens, UniProt Q99607 1-663); details: protein: recombinant; tags: N-terminal GST; dsDNA, one strand shown
# Outline: as §1
# ETV2 = target: T7, ETV2 (Homo sapiens, UniProt O00321 1-342); details: protein: recombinant; tags: N-terminal GST; dsDNA, one strand shown
# T7 sequence: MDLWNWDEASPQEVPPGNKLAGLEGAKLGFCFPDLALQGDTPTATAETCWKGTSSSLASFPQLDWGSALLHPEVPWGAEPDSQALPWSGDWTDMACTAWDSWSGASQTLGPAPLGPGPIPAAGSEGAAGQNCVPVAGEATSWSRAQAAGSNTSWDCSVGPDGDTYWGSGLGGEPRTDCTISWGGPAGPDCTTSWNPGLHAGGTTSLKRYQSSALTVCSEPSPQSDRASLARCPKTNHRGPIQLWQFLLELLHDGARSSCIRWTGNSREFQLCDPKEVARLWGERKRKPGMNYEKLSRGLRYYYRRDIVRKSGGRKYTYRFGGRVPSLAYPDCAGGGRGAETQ
# Outline: as §1
# ELF3 = target: T8, ELF3 (Homo sapiens, UniProt P78545 1-371); details: protein: recombinant; tags: N-terminal GST; dsDNA, one strand shown
# T8 sequence: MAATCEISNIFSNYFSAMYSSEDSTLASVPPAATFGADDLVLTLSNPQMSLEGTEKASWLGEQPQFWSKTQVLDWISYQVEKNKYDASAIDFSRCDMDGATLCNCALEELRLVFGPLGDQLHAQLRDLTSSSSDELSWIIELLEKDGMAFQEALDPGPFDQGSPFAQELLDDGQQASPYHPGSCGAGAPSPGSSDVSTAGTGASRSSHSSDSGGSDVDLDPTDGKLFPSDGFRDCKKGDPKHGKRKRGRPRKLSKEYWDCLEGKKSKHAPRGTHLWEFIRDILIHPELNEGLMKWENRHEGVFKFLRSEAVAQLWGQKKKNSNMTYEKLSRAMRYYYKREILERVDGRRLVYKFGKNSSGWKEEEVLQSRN
# Outline: as §1
# CRX = CRX (Homo sapiens, UniProt O43186 1-299); details: protein: recombinant; tags: N-terminal GST; dsDNA, one strand shown
# Outline: as §1
# ETV1 = ETV1 (Homo sapiens, UniProt P50549 1-477); details: protein: recombinant; tags: N-terminal GST; dsDNA, one strand shown
# Outline: as §1
# ELK1 = target: T9, ELK1 (Homo sapiens, UniProt P19419 1-428); details: protein: recombinant; tags: N-terminal GST; dsDNA, one strand shown
# T9 sequence: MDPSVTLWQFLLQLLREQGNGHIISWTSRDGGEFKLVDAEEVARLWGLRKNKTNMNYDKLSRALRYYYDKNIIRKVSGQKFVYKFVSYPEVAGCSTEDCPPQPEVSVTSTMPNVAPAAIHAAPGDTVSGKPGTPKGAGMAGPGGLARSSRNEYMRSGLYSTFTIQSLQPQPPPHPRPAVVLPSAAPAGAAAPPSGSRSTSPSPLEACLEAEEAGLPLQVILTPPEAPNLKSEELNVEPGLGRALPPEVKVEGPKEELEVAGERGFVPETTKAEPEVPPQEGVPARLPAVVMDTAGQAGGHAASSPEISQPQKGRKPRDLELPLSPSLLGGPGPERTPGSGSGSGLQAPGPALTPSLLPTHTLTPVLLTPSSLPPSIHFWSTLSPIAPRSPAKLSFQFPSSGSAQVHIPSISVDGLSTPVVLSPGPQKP
# Outline: as §1
# EHF = target: T10, EHF (Homo sapiens, UniProt Q9NZC4 1-300); details: protein: recombinant; tags: N-terminal GST; dsDNA, one strand shown
# T10 sequence: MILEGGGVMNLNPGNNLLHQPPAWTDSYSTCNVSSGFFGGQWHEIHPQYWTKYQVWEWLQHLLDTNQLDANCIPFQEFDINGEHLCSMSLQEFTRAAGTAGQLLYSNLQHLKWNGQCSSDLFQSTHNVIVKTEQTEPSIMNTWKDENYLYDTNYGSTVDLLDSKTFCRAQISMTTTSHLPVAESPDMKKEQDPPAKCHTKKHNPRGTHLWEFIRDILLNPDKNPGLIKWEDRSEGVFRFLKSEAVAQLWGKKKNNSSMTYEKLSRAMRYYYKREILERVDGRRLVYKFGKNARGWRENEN
# Outline: as §1
# SPI1 = SPI1 (Homo sapiens, UniProt P17947 1-270); details: protein: recombinant; tags: N-terminal GST; dsDNA, one strand shown
# Outline: as §1
# Sequence of HSF1 (Q00613 whole entry): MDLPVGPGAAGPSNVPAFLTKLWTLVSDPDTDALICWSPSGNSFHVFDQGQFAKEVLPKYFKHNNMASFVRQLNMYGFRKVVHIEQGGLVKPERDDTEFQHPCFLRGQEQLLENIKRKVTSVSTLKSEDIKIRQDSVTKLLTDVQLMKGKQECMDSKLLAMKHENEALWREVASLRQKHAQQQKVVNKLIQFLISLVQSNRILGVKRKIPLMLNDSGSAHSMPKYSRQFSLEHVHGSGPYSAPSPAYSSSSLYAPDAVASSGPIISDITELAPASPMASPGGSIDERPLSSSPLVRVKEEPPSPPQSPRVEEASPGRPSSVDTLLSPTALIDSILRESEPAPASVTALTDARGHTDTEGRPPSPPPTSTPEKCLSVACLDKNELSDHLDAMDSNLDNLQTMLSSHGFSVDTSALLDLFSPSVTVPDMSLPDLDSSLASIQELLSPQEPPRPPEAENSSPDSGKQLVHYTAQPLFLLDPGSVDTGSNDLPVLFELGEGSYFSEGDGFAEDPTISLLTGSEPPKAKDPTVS
# Sequence of ELF1 (P32519 whole entry): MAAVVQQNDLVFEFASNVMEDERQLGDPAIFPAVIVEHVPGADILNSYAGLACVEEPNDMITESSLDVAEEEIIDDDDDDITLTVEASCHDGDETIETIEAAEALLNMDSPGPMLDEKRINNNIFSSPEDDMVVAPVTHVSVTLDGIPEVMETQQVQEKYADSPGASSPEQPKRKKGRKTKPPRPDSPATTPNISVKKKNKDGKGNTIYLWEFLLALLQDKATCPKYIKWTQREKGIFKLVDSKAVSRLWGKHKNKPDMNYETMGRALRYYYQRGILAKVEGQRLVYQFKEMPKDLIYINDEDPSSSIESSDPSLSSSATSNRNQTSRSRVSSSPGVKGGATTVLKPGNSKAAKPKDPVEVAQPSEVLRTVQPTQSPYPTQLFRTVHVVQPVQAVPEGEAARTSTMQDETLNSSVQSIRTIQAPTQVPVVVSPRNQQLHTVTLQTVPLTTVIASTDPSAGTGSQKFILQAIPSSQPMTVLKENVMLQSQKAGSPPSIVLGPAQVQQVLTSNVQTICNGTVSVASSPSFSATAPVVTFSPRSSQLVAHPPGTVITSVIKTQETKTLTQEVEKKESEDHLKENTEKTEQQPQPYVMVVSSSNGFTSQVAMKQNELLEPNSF
# Sequence of ELF4 (Q99607 whole entry): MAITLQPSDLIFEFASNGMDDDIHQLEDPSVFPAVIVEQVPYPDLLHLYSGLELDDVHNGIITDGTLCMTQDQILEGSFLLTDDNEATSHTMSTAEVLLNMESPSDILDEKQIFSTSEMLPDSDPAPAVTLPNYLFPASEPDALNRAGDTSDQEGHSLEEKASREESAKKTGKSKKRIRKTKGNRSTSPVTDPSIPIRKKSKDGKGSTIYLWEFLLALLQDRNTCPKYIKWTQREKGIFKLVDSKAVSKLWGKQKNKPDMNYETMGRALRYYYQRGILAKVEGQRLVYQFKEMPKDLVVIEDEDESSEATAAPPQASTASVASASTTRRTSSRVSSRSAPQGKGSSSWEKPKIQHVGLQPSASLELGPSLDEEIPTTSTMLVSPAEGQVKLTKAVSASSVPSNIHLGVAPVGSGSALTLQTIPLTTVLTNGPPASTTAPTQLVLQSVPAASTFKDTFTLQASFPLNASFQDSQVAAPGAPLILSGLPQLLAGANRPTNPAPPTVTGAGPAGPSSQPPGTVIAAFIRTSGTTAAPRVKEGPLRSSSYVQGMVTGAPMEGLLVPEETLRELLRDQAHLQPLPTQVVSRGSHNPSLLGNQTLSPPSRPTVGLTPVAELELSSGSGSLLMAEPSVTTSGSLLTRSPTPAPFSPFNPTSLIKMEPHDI
# Sequence of ETV5 (P41161 whole entry): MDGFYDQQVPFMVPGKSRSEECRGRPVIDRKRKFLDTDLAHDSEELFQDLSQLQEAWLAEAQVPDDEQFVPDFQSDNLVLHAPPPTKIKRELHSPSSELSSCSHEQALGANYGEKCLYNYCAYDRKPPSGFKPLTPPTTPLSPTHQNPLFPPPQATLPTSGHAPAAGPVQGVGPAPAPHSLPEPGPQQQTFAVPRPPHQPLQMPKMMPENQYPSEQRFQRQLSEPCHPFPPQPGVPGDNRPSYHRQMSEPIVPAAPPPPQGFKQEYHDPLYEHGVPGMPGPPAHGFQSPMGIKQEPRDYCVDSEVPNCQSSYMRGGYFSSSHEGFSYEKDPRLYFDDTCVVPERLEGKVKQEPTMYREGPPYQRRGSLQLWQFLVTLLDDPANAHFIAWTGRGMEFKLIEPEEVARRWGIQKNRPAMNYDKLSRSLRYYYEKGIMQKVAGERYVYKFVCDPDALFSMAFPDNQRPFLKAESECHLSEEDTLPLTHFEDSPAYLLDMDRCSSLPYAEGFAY
# Sequence of ETV1 (P50549 whole entry): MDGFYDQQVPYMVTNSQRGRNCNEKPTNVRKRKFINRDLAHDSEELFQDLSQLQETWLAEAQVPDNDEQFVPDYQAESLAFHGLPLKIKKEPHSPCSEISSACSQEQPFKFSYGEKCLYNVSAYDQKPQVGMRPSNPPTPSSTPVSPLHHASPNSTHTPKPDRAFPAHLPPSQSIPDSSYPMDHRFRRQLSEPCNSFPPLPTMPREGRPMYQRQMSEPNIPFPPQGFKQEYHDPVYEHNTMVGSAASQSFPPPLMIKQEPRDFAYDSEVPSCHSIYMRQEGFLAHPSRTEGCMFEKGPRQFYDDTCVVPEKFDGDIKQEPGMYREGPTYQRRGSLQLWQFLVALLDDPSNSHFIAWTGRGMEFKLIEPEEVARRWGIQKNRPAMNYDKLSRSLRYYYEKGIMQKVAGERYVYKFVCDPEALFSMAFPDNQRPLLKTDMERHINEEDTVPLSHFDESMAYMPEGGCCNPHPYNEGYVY
# Sequence of CRX (O43186 whole entry): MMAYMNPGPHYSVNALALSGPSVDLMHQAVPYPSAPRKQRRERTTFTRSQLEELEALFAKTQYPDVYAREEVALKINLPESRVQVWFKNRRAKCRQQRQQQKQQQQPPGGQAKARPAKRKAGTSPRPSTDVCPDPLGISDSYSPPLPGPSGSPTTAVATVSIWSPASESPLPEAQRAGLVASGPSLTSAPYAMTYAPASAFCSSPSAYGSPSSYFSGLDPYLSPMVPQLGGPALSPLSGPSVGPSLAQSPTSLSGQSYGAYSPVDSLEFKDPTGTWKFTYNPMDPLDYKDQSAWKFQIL
# Sequence of SPIB (Q01892 whole entry): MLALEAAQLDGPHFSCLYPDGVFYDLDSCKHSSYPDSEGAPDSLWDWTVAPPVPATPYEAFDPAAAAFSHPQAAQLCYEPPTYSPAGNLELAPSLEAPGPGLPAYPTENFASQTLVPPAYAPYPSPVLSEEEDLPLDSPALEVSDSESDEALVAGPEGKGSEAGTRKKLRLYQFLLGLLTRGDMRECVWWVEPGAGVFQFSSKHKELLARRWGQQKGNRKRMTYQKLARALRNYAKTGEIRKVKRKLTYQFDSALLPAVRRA
Sequence,binding signal (FLI1),binding signal (GABPA),binding signal (ERG),binding signal (ELF1),binding signal (SPIB),binding signal (ELK3),binding signal (FEV),binding signal (ETV5),binding signal (HSF1),binding signal (SPIC),binding signal (ELF4),binding signal (ETV2),binding signal (ELF3),binding signal (CRX),binding signal (ETV1),binding signal (ELK1),binding signal (EHF),binding signal (SPI1)
ACGATC,"1.05 fold enrichment (6-mer frequency, TF over GST control)","1.17 fold enrichment (6-mer frequency, TF over GST control)","1.03 fold enrichment (6-mer frequency, TF over GST control)","1.09 fold enrichment (6-mer frequency, TF over GST control)","1.08 fold enrichment (6-mer frequency, TF over GST control)","1.1 fold enrichment (6-mer frequency, TF over GST control)","1.07 fold enrichment (6-mer frequency, TF over GST control)","1.06 fold enrichment (6-mer frequency, TF over GST control)","1.15 fold enrichment (6-mer frequency, TF over GST control)","1.02 fold enrichment (6-mer frequency, TF over GST control)","1.08 fold enrichment (6-mer frequency, TF over GST control)","1.09 fold enrichment (6-mer frequency, TF over GST control)","1.04 fold enrichment (6-mer frequency, TF over GST control)","1.14 fold enrichment (6-mer frequency, TF over GST control)","1.05 fold enrichment (6-mer frequency, TF over GST control)",–,–,–
AGATGA,"1.06 fold enrichment (6-mer frequency, TF over GST control)",–,"1.11 fold enrichment (6-mer frequency, TF over GST control)","1.14 fold enrichment (6-mer frequency, TF over GST control)","1.03 fold enrichment (6-mer frequency, TF over GST control)","1.14 fold enrichment (6-mer frequency, TF over GST control)","1.01 fold enrichment (6-mer frequency, TF over GST control)","1.11 fold enrichment (6-mer frequency, TF over GST control)","1.24 fold enrichment (6-mer frequency, TF over GST control)","1.14 fold enrichment (6-mer frequency, TF over GST control)","1.12 fold enrichment (6-mer frequency, TF over GST control)","1.17 fold enrichment (6-mer frequency, TF over GST control)",–,"1.21 fold enrichment (6-mer frequency, TF over GST control)","1.1 fold enrichment (6-mer frequency, TF over GST control)","1.13 fold enrichment (6-mer frequency, TF over GST control)","1.06 fold enrichment (6-mer frequency, TF over GST control)","1.07 fold enrichment (6-mer frequency, TF over GST control)"
